PubChem BioAssay (EPA / NIEHS)
Active and inactive are the calls of the source. The calls were made as follows: active = hit-call score of the fitted dose curve at least 0.9, where 1 is the maximum; inactive = score below 0.9.

Assay: ATG_Sox_CIS: Attagene CIS-FACTORIAL HepG2 Assay for human SRY-box transcription factor (SOX) (AID 2282960)
Conditions: HepG2 Attagene cis-factorial SOX reporter, mRNA; actives raise or lower the signal
Description: ATG_CIS is a cell-based, multiplexed-readout assay that uses HepG2, a human liver cell line, with measurements taken at 24 hours after chemical dosing in a 24-well plate.ATG_Sox_CIS is one of 52 assay component(s) measured or calculated from the ATG_CIS assay. It is designed to make measurements of mRNA induction, a form of inducible reporter, as detected with fluorescence intensity signals by Reverse transcription polymerase chain reaction (RT-PCR) and Capillary electrophoresis technology.Data from the assay component ATG_Sox_CIS was analyzed into 1 assay endpoint. This assay endpoint, ATG_Sox_CIS, was analyzed with bidirectional fitting relative to DMSO as the negative control and baseline of activity. Using a type of inducible reporter, measures of mRNA for gain or loss-of-signal activity can be used to understand the reporter gene at the transcription factor-level as they relate to the gene SOX1. Furthermore, this assay endpoint can be referred to as a primary readout, because this assay has produced multiple assay endpoints where this one serves a reporter gene function. To generalize the intended target to other relatable targets, this assay endpoint is annotated to the dna binding intended target family, where the subfamily is HMG box protein.
Human liver HepG2 cells are transiently transfected with multiple reporter transcription units (MRTUs) in 6-well plates using FuGene 6 reagent (Roche; 3 ml FuGene/1 mg DNA). The MRTU constructs are regulated by a cis-regulating element (promoter). […] A major difference between the CIS and TRANS system is that in CIS activities of endogenous TFs are measured, whereas the TRANS assay evaluates changes in activities of exogenous, chimeric NR-Gal4 proteins. […] At the end of 24 hour incubation, total RNA was isolated using TriZol reagent (Invitrogen). The isolated RNA is then reverse-transcribed using oligo(dT) primer and Mo-MLV reverse transcriptase (Invitrogen) with DNAse I (Ambion) treatment for 30 min. The one-tenth of the produced cDNA was amplified by PCR using Taq DNA polymerase (Invitrogen) and two reporter sequence-specific primers. The PCR products were fluorescently labeled by primer extension with 6-arboxyfluorescein (6-FAM) 5'-labeled reporter sequence-specific primer (2 min at 95 C, 20 s at 68 C and 10 min at 72 C) and these products were digested with 5U of HpaI (New England Biolabs) for 2h at 37 C. The fragments were purified using Qiaquick PCR columns (Qiagen), analyzed on an ABI 3130xL genetic analyzer (Applied Biosystems) with peak positions identified by using a set of X-rhodamine (ROX)-labeled MapMarker1000 molecular weight standards (BioVentures). The raw capillary electrophoresis data was processed using Attagraph software (Attagene).

For `CCCCN(CCCCO)N=O`, which outcome is on record?
The outcome was “inactive”.

For `Cc1ccc2nc3sc(=O)sc3nc2c1`, which AC50 is on record?
Its AC50 is 6.58 µM (active).

With `CCC[CH2][Sn]([CH2]CCC)([CH2]CCC)[CH2]CCC` as the compound, how does the AC50 read?
Its AC50 is 11.1 µM (active).

Which outcome does the source give for `Cc1cc(Cl)ccc1N` here?
The outcome was “inactive”.

For `O=C(CCl)NCO`, which outcome is on record?
Its outcome is “inactive”.

Which outcome does the source give for `C=CCCl` here?
Its outcome is “inactive”.

For `Cc1cc(-c2cc(C)c(N)c(C)c2)cc(C)c1N`, which outcome is on record?
Its outcome is “inactive”.

With `CCOC(=O)CC(=O)CCl` as the compound, how does the AC50 read?
Its AC50 is 26.2 µM (active).

With `C=CCN=C=S` as the compound, how does the outcome read?
The outcome was “inactive”.

Which outcome does the source give for `CNC(=O)CSP(=O)(OC)OC` here?
Its outcome is “inactive”.

With `Brc1c(Br)c(Br)c(Oc2c(Br)c(Br)c(Br)c(Br)c2Br)c(Br)c1Br` as the compound, how does the outcome read?
The outcome was “inactive”.

With `CCOP(=S)(OCC)Oc1ccc(Cl)cc1Cl` as the compound, how does the outcome read?
Its outcome is “inactive”.

Which outcome does the source give for `C=CCOC(N)=O` here?
The outcome was “inactive”.

For `CCCCC(CC)COC(=O)Cl` (stereo not given), which outcome is on record?
The outcome was “inactive”.

Which outcome does the source give for `C#C[C@]1(O)CC[C@H]2[C@@H]3CCC4=CC(=O)CC[C@]4(C)[C@H]3CC[C@@]21C` here?
Its outcome is “inactive”.

With `OCC(c1ccc(Cl)cc1)c1ccc(Cl)cc1` as the compound, how does the outcome read?
Its outcome is “inactive”.

For `OC[C@@H](O)[C@H]1O[C@@H]2O[C@H](C(Cl)(Cl)Cl)O[C@@H]2[C@H]1O`, which outcome is on record?
The outcome was “inactive”.

With `CN(C)CCN(C)C` as the compound, how does the outcome read?
The outcome was “inactive”.

Which AC50 does the source give for `O=C1c2ccccc2C(=O)C1C(=O)C(c1ccccc1)c1ccc(Cl)cc1` (stereo not given) here?
The AC50 was 7.35 µM (active).

For `CNC(=O)O/N=C/C(C)(C)S(C)(=O)=O`, which outcome is on record?
The outcome was “inactive”.

With `CC(C)CP(=S)(S)CC(C)C` as the compound, how does the outcome read?
Its outcome is “inactive”.

For `O=C(Cl)OCCOCCOC(=O)Cl`, which outcome is on record?
Its outcome is “inactive”.

With `CC(C=O)Cc1ccc2c(c1)OCO2` (stereo not given) as the compound, how does the outcome read?
The outcome was “inactive”.

With `CCCCCCCCCCCCCl` as the compound, how does the outcome read?
Its outcome is “inactive”.

With `C1CCC(C2CCCCC2)CC1` as the compound, how does the outcome read?
The outcome was “inactive”.

Which outcome does the source give for `CN(N=O)c1ccc([N+](=O)[O-])cc1` here?
Its outcome is “inactive”.

For `c1ccc(-c2cccc(-c3ccccc3)c2)cc1`, which outcome is on record?
The outcome was “inactive”.

Which outcome does the source give for `O=C(Cc1ccccc1)OCCc1ccccc1` here?
Its outcome is “inactive”.

For `C[As+](C)(C)CC(=O)[O-]`, which outcome is on record?
Its outcome is “inactive”.

For `CCCCC(CC)C(=O)Cl` (stereo not given), which outcome is on record?
Its outcome is “inactive”.

With `CCCCCCCCBr` as the compound, how does the outcome read?
The outcome was “inactive”.

Which outcome does the source give for `O=CCCl` here?
The outcome was “inactive”.

For `CS(=O)(=O)c1ccc(C(=O)C2C(=O)CCCC2=O)c(Cl)c1COCC(F)(F)F`, which outcome is on record?
Its outcome is “inactive”.

Which outcome does the source give for `Cc1cc(C)cc(C)c1` here?
The outcome was “inactive”.

Which outcome does the source give for `O=C=Nc1ccc(Cl)cc1` here?
Its outcome is “inactive”.

For `FC(F)OCC(F)(F)C(F)(F)F`, which outcome is on record?
Its outcome is “inactive”.

For `CC(C)N(C(=O)CCl)c1ccccc1`, which AC50 is on record?
Its AC50 is 48.2 µM (active).

Which outcome does the source give for `Clc1cccc(Cl)c1Cl` here?
The outcome was “inactive”.

For `Cl[C@H]1OCCO[C@@H]1Cl`, which outcome is on record?
The outcome was “inactive”.

Which outcome does the source give for `CC1(C)[C@H](/C=C2\CCSC2=O)[C@@H]1C(=O)OCc1coc(Cc2ccccc2)c1` here?
The outcome was “inactive”.
